Outcome and AC50 data for two compounds are collected here from PubChem BioAssay (EPA / NIEHS).

Broadly, the AC50 is the concentration giving half of the maximal activity seen.

Several values for one entry are separate records, joined by “and”; a condition that tells them apart may be missing. Equal entries are not always repeated. Where a structure was tested more than once in an assay, its records may differ in their call. Activity calls are given as the source filed them. How the source made its calls: active means hit-call score of the fitted dose curve at least 0.9, where 1 is the maximum; inactive means score below 0.9.

Assay [1] is described as follows: ATG_E_Box_CIS: Attagene CIS-FACTORIAL HepG2 Assay for human Enhancer Box (E-box) (AID 2282936). The conditions noted are these: HepG2 E-box cis-reporter transcription, actives raise or lower the signal. The essentials: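 Multiplexed CIS reporter system in transiently transfected HepG2 cells measures native transcription factor activity. Reporter RNA after 24 h exposure is profiled by RT-PCR-capillary electrophoresis.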

A short description of assay [2]: ATG_M_61_CIS: Attagene CIS-FACTORIAL HepG2 Assay for M61 Transcription Factor (Internal Marker) (AID 2282937). The conditions noted are these: HepG2 Attagene CIS-FACTORIAL M61 internal marker reporter; actives raise or lower the signal. The essentials: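 Multiplexed reporter mRNA assay, HepG2 human hepatoma cells, 24 h treatment. Signal: FAM-labelled, HpaI-digested RT-PCR fragments by CE. Fit: bidirectional, baseline DMSO.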

A short description of assay [3]: ATG_EGR_CIS: Attagene CIS-FACTORIAL HepG2 Assay for human Early Growth Response 1 (EGR1) (AID 2282938). The conditions noted are these: HepG2 Attagene CIS-FACTORIAL EGR reporter mRNA; actives raise or lower the signal. The essentials:
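Multiplexed cis-reporter system in human hepatoma HepG2 cells, transiently transfected. Cells are dosed for 24 h; reporter transcripts are amplified, fluorescently tagged and sized by capillary electrophoresis, with DMSO as negative control.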

A short description of assay [4]: ATG_M_19_CIS: Attagene CIS-FACTORIAL HepG2 Assay for M19 Transcription Factor (Internal Marker) (AID 2282939). The conditions noted are these: HepG2 Attagene CIS-FACTORIAL M19 internal marker reporter; actives raise or lower the signal. The essentials:
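HepG2 cells transiently transfected with cis-regulated multiple reporter transcription units were dosed for 24 h; reporter mRNA was quantified by RT-PCR, 6-FAM primer-extension labelling, HpaI digestion and capillary electrophoresis, with bidirectional fitting against DMSO baseline.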

A short description of assay [5]: ATG_ERE_CIS: Attagene CIS-FACTORIAL HepG2 Assay for Estrogen Response Element (ERE) (AID 2282940). The conditions noted are these: HepG2 ERE cis-reporter, Attagene RNA transcript; actives raise or lower the signal. The essentials: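 HepG2 cells transiently transfected with cis-promoter-driven multiplexed reporter transcription units report endogenous TF activity. After 24 h compound exposure, reporter mRNA is quantified by RT-PCR with capillary electrophoresis fluorescence; bidirectional fitting versus DMSO baseline.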

Assay [6] in a line: ATG_Ets_CIS: Attagene CIS-FACTORIAL HepG2 Assay for human Erythroblast Transformation Specific (ETS) (AID 2282941). The conditions noted are these: HepG2 ETS cis-reporter transcription, actives raise or lower the signal. The method, boiled down: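 After transient cis-reporter transfection, HepG2 cells receive test chemical for 24 h. Reporter mRNA levels, measured by RT-PCR and capillary electrophoresis fluorescence, are analysed bidirectionally relative to the DMSO baseline.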

Assay [7] addresses Hepatocyte nuclear factor 3-beta (Homo sapiens) (UniProt Q9Y261). As to the kind of experiment: ATG_FoxA2_CIS: Attagene CIS-FACTORIAL HepG2 Assay for human Forkhead box A2 (FOXA2) (AID 2282942). The conditions noted are these: HepG2 cis-reporter transcription factor activity, 24 h; actives raise or lower the signal. The essentials:
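Multiplexed cis-element reporter assay in transiently transfected HepG2. Twenty-four hours post-dosing, RNA was reverse-transcribed, amplified, FAM-labelled, HpaI-digested and separated by CE. Activity gain or loss relative to DMSO.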

The nature of assay [8]: ATG_FoxO_CIS: Attagene CIS-FACTORIAL HepG2 Assay for human Forkhead box O (FoxO) (AID 2282943). The conditions noted are these: HepG2 Attagene cis-reporter, FoxO element, mRNA; actives raise or lower the signal. The method, boiled down:
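Values reflect reporter mRNA induction or loss in HepG2 cells 24 h post-dosing, fitted bidirectionally with DMSO as negative control and baseline. Detection used RT-PCR and fluorescence capillary electrophoresis.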

Assay [9] in a line: ATG_GATA_CIS: Attagene CIS-FACTORIAL HepG2 Assay for human GATA Binding Protein (AID 2282944). The conditions noted are these: HepG2 GATA cis-element reporter, Attagene multiplex mRNA; actives raise or lower the signal. The essentials:
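HepG2 cells transiently transfected with multiplexed cis-element reporter units reflecting endogenous transcription factor activity; reporter mRNA measured after 24 h dosing by RT-PCR, 6-FAM labeling, HpaI digestion and capillary electrophoresis. Bidirectional fitting versus DMSO baseline.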

Assay [10] can be described thus: ATG_GLI_CIS: Attagene CIS-FACTORIAL HepG2 Assay for human Zinc Finger Protein GLI1 (AID 2282945). The conditions noted are these: HepG2, Attagene cis-factorial reporter mRNA, GLI element; actives raise or lower the signal. The essentials:
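HepG2 cells transiently transfected with cis-promoter multiplexed reporter units report endogenous transcription factor activity. After 24 h chemical exposure, reporter mRNA was quantified by RT-PCR, 6-FAM labelling, HpaI digestion and capillary electrophoresis, with bidirectional fitting against DMSO.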

The nature of assay [11]: ATG_GRE_CIS: Attagene CIS-FACTORIAL HepG2 Assay for human Glucocorticoid Response Elements (GRE) (AID 2282947). The conditions noted are these: HepG2 GRE cis-reporter, Attagene multiplex mRNA; actives raise or lower the signal. The method, boiled down:
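Following 24 h chemical exposure of transiently transfected HepG2 cells, total RNA was reverse-transcribed and reporter cDNA amplified, fluorescently labelled and sized by capillary electrophoresis. Signal gain or loss was fitted relative to DMSO vehicle.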

Assay [12] is described as follows: ATG_ISRE_CIS: Attagene CIS-FACTORIAL HepG2 Assay for human Interferon Regulatory Factor 1 (IRF1) binding to an Interferon-Stimulated Response Element (ISRE) (AID 2282948). The conditions noted are these: HepG2 ISRE cis-reporter (Attagene), mRNA transcription readout; actives raise or lower the signal. The method, boiled down:
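Quantitation relies on labelled RT-PCR fragments separated by capillary electrophoresis. Human HepG2 cells bearing cis-promoter reporter constructs were treated 24 h; DMSO served as baseline for bidirectional fitting.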

Assay [13] can be described thus: ATG_M_32_CIS: Attagene CIS-FACTORIAL HepG2 Assay for M32 Transcription Factor (Internal Marker) (AID 2282949).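 Further: background control marker of the multiplexed CIS panel rather than a real target.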 The conditions noted are these: HepG2 Attagene cis-factorial M32 reporter, mRNA; actives raise or lower the signal. The method, boiled down:
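HepG2 cells transiently transfected with multiplexed cis-regulated reporter units, dosed 24 h. Reporter mRNA quantified by RT-PCR, 6-FAM labelling, HpaI digestion and capillary electrophoresis; bidirectional fit vs DMSO.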

A short description of assay [14]: ATG_M_06_CIS: Attagene CIS-FACTORIAL HepG2 Assay for M06 Transcription Factor (Internal Marker) (AID 2282950). The conditions noted are these: HepG2 Attagene CIS-FACTORIAL M06 internal marker reporter; actives raise or lower the signal. The essentials: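 HepG2 cells transiently transfected with cis-regulated multiple reporter transcription units were exposed to chemical for 24 h; reporter mRNA was quantified by RT-PCR, 6-FAM primer labelling, HpaI digestion and capillary electrophoresis, fitted bidirectionally against DMSO.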

For assay [15], the target named is Hypoxia-inducible factor 1-alpha (Homo sapiens) (UniProt Q16665). As to the kind of experiment: ATG_HIF1a_CIS: Attagene CIS-FACTORIAL HepG2 Assay for human Hypoxia Inducible Factor 1 (HIF1A) (AID 2282951). The conditions noted are these: HepG2 Attagene cis-factorial HIF1a reporter transcription; actives raise or lower the signal. The method, boiled down: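 Cis-element reporter constructs were transiently transfected into HepG2 cells, which were treated for 24 h; reporter RNA was reverse-transcribed, amplified, labelled and resolved by capillary electrophoresis.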

For assay [16], the target named is Hepatocyte nuclear factor 6 (Homo sapiens) (UniProt Q9UBC0). As to the kind of experiment: ATG_HNF6_CIS: Attagene CIS-FACTORIAL HepG2 Assay for human Hepatocyte Nuclear Factor 6 (HNF6) (AID 2282952). The conditions noted are these: HepG2 Attagene cis-factorial HNF6 reporter transcription; actives raise or lower the signal. The method, boiled down:
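HepG2 cells transiently transfected with cis-element-driven multiplexed reporter units measuring endogenous transcription factor activity. After 24 h exposure, reporter mRNA quantified by RT-PCR, FAM-labelled fragments and capillary electrophoresis; bidirectional fitting versus DMSO.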

Assay [17] addresses Heat shock factor protein 1 (Homo sapiens) (UniProt Q00613). As to the kind of experiment: ATG_HSE_CIS: Attagene CIS-FACTORIAL HepG2 Assay for human Heat Shock Transcription Factor 1 (HSE) (AID 2282953). The conditions noted are these: HepG2 HSE cis-reporter, Attagene RNA transcription; actives raise or lower the signal. The essentials: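 HepG2 cells transiently transfected with multiple reporter transcription units under cis-regulatory promoter control, measuring endogenous transcription factor activity. After 24 h chemical exposure, reporter mRNA quantified by RT-PCR, fluorescent labelling, HpaI digestion and capillary electrophoresis; bidirectional fit versus DMSO.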

Assay [18] in a line: ATG_MRE_CIS: Attagene CIS-FACTORIAL HepG2 Assay for human Metal Responsive Element (MRE) (AID 2282954). The conditions noted are these: HepG2 MRE cis-reporter transcription, Attagene multiplex; actives raise or lower the signal. The method, boiled down: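 Step one: transfect HepG2 with cis-regulated reporter units. Step two: dose 24 h. Step three: isolate RNA, RT-PCR, 6-FAM label, HpaI digest, capillary electrophoresis. Fit bidirectionally to DMSO.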

A short description of assay [19]: ATG_PBREM_CIS: Attagene CIS-FACTORIAL HepG2 Assay for human Phenobarbital-responsive Enhancer Module (PBREM) (AID 2282955). The conditions noted are these: HepG2 PBREM cis-reporter, Attagene multiplexed transcription; actives raise or lower the signal. The essentials: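 Multiplexed cis-reporter readout in human hepatoma HepG2 cells; PBREM-regulated transcript quantified after 24 h exposure by fluorescent RT-PCR fragment analysis. Signal changes up or down fitted relative to DMSO.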

The target in assay [20] is Paired box protein Pax-6 (Homo sapiens) (UniProt P26367). As to the kind of experiment: ATG_Pax6_CIS: Attagene CIS-FACTORIAL HepG2 Assay for human Paired Box 6 (PAX6) (AID 2282956). The conditions noted are these: HepG2 CIS-FACTORIAL PAX6 reporter transcription, RNA readout; actives raise or lower the signal. The essentials: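 After twenty-four hours of chemical exposure, transfected HepG2 cells are harvested for RNA. Cis-promoter reporter transcripts are amplified, fluorescently labelled and sized by capillary electrophoresis, with gain and loss of signal scored against DMSO.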
Chain of Paired box protein Pax-6 (Homo sapiens) (P26367 whole entry, looked up): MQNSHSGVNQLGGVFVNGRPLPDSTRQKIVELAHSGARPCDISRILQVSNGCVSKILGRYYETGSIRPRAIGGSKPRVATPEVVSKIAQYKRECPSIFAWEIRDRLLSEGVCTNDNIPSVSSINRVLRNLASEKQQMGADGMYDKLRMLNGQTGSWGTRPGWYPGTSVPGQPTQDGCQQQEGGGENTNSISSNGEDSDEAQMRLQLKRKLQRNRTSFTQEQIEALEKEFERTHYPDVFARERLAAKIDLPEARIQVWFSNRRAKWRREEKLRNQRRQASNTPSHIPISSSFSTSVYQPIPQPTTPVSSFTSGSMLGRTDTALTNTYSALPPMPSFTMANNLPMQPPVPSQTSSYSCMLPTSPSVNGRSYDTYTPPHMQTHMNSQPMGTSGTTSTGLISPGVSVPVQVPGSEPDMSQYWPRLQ

Chain of Heat shock factor protein 1 (Homo sapiens) (Q00613 whole entry, looked up): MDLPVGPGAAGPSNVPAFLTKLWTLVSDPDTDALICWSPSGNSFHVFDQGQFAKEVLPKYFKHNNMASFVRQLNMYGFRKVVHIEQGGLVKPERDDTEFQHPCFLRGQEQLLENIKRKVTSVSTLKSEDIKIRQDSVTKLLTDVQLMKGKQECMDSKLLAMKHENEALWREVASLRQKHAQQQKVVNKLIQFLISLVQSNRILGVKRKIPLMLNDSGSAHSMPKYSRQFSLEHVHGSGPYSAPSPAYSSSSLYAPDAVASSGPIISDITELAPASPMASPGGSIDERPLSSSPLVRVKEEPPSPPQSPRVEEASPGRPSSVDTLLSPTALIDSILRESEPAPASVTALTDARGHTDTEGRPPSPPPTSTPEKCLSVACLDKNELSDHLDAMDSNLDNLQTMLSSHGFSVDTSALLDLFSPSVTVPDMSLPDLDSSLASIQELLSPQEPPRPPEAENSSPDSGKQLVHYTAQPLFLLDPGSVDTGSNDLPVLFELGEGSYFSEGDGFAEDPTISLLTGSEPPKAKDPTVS
Chain of Hepatocyte nuclear factor 3-beta (Homo sapiens) (Q9Y261 whole entry, looked up): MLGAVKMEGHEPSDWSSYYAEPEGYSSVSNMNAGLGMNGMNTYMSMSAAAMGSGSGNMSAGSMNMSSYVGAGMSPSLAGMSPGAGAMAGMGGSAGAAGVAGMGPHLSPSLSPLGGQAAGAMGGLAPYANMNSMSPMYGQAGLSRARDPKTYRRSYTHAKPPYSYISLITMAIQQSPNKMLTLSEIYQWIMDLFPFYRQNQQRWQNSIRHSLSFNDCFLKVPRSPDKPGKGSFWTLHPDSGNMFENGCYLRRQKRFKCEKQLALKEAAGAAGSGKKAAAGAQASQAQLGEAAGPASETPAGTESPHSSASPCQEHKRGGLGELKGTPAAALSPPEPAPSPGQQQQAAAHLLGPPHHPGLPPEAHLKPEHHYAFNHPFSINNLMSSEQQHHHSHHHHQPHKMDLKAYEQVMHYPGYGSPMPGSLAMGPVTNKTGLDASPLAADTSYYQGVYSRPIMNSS
Chain of Hypoxia-inducible factor 1-alpha (Homo sapiens) (Q16665 whole entry, looked up): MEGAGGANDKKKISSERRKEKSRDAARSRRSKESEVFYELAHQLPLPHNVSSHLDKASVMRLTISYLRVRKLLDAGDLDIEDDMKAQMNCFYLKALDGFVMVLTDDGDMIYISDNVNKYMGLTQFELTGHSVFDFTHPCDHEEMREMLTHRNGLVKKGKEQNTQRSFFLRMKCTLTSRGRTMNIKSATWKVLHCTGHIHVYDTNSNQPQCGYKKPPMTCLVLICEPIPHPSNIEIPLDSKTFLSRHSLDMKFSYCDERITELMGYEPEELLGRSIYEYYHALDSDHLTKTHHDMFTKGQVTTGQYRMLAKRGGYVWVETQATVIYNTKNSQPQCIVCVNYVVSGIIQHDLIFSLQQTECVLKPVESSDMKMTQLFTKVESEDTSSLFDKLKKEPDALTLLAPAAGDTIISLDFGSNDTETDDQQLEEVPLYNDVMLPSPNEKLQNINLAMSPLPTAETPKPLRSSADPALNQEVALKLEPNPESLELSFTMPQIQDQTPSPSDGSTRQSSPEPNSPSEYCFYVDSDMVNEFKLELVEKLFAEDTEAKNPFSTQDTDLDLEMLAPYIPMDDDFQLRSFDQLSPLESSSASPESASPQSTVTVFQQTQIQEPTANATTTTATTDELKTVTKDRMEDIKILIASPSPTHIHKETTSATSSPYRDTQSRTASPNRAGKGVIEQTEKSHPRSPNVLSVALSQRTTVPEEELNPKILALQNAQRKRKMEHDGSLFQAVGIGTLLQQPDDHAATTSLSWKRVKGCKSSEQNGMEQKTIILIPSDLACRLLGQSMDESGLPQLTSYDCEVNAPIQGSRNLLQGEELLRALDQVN
Chain of Hepatocyte nuclear factor 6 (Homo sapiens) (Q9UBC0 whole entry, looked up, the tested form may be a part): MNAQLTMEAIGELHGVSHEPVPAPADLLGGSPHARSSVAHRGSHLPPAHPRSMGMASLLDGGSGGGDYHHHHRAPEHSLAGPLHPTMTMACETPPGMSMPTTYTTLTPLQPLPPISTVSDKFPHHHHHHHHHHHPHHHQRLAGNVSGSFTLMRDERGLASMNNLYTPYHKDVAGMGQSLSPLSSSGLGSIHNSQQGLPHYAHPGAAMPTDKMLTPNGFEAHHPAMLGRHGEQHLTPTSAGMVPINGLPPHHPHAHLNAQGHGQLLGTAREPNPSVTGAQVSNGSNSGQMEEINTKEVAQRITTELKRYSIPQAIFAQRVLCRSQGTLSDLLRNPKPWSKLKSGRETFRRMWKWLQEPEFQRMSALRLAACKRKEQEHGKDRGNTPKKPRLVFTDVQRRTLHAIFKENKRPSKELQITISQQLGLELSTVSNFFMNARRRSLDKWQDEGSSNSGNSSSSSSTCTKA

On to `CC(C)(c1ccccc1)c1ccc(O)cc1`, for which the result in assay [1], in assay [2], in assay [3], in [4], in assay [6] and in assay [7] was inactive. Besides, the result in [8], in assay [9], in [10], in assay [11], in assay [12] and in [13] was inactive. Besides, the result in [14], in assay [15], in assay [16], in [17], in [18] and in assay [19] was inactive. The outcome in [20] was inactive. Moreover, the AC50 was 48.7 µM (active) in assay [3]; 435 nM (active) [middle of 4 runs] in assay [5]; 52.1 µM (active) in [9]; 55.4 µM (active) in assay [10]; 51.3 µM (active) in [11]; 52.5 µM (active) and 12.7 µM (active) in [15]. For the same compound, the AC50 was 54.7 µM (active) in assay [17]; 33.4 µM (active) and 52.1 µM (active) and 43.1 µM (active) in assay [18]; 33.4 µM (active) in assay [19]; 52.3 µM (active) and 39.5 µM (active) in [20].

Take `Cc1cc(O)ccc1Cl`: the outcome in assay [1], in [2], in assay [3], in assay [4], in assay [6] and in [7] was inactive. Besides, the call in [8], in assay [9], in [10], in assay [11], in assay [12] and in assay [13] was inactive. For the same compound, the outcome in assay [14], in assay [15], in assay [16], in [17], in [18] and in [20] was inactive. The AC50 in assay [5] was 48.5 µM (active).
